Shown are actives, neighbours in structure and some others; about 19% of the full set was active somewhere.
TGFb inhibitor – qHTS for Inhibitors of TGF-b. HepG2 CAGA-GFP TGF-b/SMAD3 reporter, GFP fluorescence, 18 h; TGF-beta stimulated, 500 pg/mL final. 1.2% of 410,000 active. AID 588855, 2011. Potency, µM (doses to about 46.1 µM), inactives show at the top dose activity, negative = inhibition, most hits filed as inhibitors; also: potency is read from the fitted curve at half-maximal effect; % is scaled to controls: 0 for no effect and ±100 for the full control effect; nearly all actives have a fitted effect of over 65% in size
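Cell-based qHTS in HEPG2 carrying a CAGA-GFP Smad reporter; compounds added before 500 pg/mL final TGF-beta, 18 h incubation at 37 degrees C, GFP fluorescence quantified per cell by imaging cytometry.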
DT40 TDP1 CPT – qHTS for Inhibitors of human tyrosyl-DNA phosphodiesterase 1 (TDP1): qHTS in cells in presence of CPT | chicken DT40 Tdp1-/-;hTDP1 cells + 20 nM CPT, ATP luminescence, 48 h | Potency, µM (titrated, usually from 46.2 µM), for inactives: at the highest dose activity change, negative = growth inhibition, actives largely listed as inhibitors | 12% of 420,000 active | AID 686979, 2013; also: potency is read from the fitted curve at half-maximal effect; % is scaled to controls: 0 for no effect and ±100 for the full control effect; nearly all actives have a fitted effect of over 55% in size
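Cell growth measured by CellTiter-Glo luminescence after a minimum 48 h, 37 C compound exposure with 20 nM CPT in Tdp1-knockout DT40 cells stably expressing hTDP1, seeded 400/well; qHTS titration format.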
HepG2 viability – qHTS for Inhibitors of TGF-b: Cytotox Counterscreen. HepG2 CAGA-GFP viability, ATP luminescence, 18 h. Potency, µM (doses to about 46.1 µM), without a hit: at the top dose activity change, negative = cytotoxicity, usual class: cytotoxic. 0.76% of 410,000 active; also: potency is read from the fitted curve at half-maximal effect
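CellTiter-Glo luminescence gave cytotoxicity after 18 hours at 37 degrees C. The cells were HepG2 CAGA-GFP in 1% FBS DMEM, stimulated with 500 pg/mL TGF-beta after compound addition. %Activity was normalised to no-cell wells (complete cell-killing) and DMSO (no toxicity), and curves were fitted and classified.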
TDP1 cell noCPT – qHTS for Inhibitors of human tyrosyl-DNA phosphodiesterase 1 (TDP1): qHTS in cells in absence of CPT; DT40 Tdp1-/- hTDP1 cells, no CPT, ATP luminescence, 48 h; Potency, µM (top dose mostly 46.2 µM), without a hit: top-dose activity change, negative = growth inhibition, most hits filed as inhibitors; 15% of 420,000 active; also: potency is read from the fitted curve at half-maximal effect; % is scaled to controls: 0 for no effect and ±100 for the full control effect; nearly all actives have a fitted effect of over 55% in size
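Compound effects on proliferation are scored in DT40 Tdp1-/-;hTDP1 cells in the absence of CPT. ATP levels (CellTiter-Glo luminescence) are recorded after a ≥48 hr, 37 °C incubation.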
IL1B secr inh – qHTS for Inhibitors of Inflammasome Signaling: IL-1-beta AlphaLISA Primary Screen | 4.7% of 360,000 active | THP-1 LPS/ATP IL-1B secretion, AlphaLISA, 16 h; stronger effect = lower value | activity change, % at 57.5 µM; in the data active = activity change below about -50%; inconclusive = mostly about -30% to -49%; also: % is scaled to controls: 0 for no effect and ±100 for the full control effect
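Secreted IL-1B measured by AlphaLISA bead assay after 16 h compound exposure of THP-1 cells; compounds (final up to 57.5 uM) added 1 h before LPS (250 ng/mL) and ATP (1.25 mM) stimulation; lower signal means less secretion.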
ASM inhibitor – Inhibitors of Secretory Acid Sphingomyelinase (S-ASM): qHTS. Sphingomyelin phosphodiesterase (Homo sapiens), P17405. placental ASM, HMU-PC fluorogenic substrate, 60 min. AID 504937, 2011. 0.006% of 340,000 active. Potency, µM (series often up to 57.5 µM), for inactives: top-dose activity change, negative = inhibition, most hits filed as inhibitors; also: potency is read from the fitted curve at half-maximal effect
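Fluorescence read-out (Ex 386 nm, Em 447 nm) after stopping the reaction at pH 10. Enzyme: ASM from human placenta; substrate HMU-PC0, 9 uM final; 60 min, 37 °C. Compound preincubation 10 min, ambient temperature.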
Numbers without * were called inactive; u = inconclusive; x = no result given. Unless noted, calls follow the shape of the dose curve; as a rule, active = well fitted curve in the direction sought with a large enough effect; inconclusive = small, poorly fitted or top-dose-only effect, or another doubt; inactive = no such curve, though single readings can be large; an effect the other way counts as inactive or inconclusive.

SMILES	TGFb inhibitor	DT40 TDP1 CPT	HepG2 viability	TDP1 cell noCPT	IL1B secr inh	ASM inhibitor
Cc1ccc(C2C(/C=C3/SC(=S)NC3=O)=C(c3cccs3)Oc3ccccc32)cc1 (configuration not stated)	u	-23%	-93%	u	17	-13%
CC1(C)Cc2c(C#N)c(N3CCOCC3)nc(Cc3ccccc3)c2CO1	9%	u	-1%	21µM*	-15	50%
CCN(Cc1nc2ccccc2c(=O)[nH]1)Cc1nc2cc(OC)c(OC)cc2c(=O)[nH]1	0%	-7%	-3%	u	-21	-3%
Clc1ncc(CSc2ccccc2)s1	0%	3%	2%	5%	3	-2%
CCN1C(=O)/C(=C/c2nc3ccccc3c(=O)n2-c2ccc(C)cc2)c2ccccc21	-1%	23µM*	-21%	18µM*	x	-4%
